# Biological target: Solute carrier family 2, facilitated glucose transporter member 1 (Homo sapiens) (UniProt P11166)
# Experiment: ST_JUDE_LEISH: Cytotoxicity at 2uM final concentration against transgenic Leishmania Mexicana promastigotes LmGLUT1 that are glucose transport deficient and complemented with the human glucose transporter GLUT1. Activity is measured by DNA content using SYBR green in vitro
# Format: functional
# Solute carrier family 2, facilitated glucose transporter member 1 (Homo sapiens), sequence (P11166 whole entry): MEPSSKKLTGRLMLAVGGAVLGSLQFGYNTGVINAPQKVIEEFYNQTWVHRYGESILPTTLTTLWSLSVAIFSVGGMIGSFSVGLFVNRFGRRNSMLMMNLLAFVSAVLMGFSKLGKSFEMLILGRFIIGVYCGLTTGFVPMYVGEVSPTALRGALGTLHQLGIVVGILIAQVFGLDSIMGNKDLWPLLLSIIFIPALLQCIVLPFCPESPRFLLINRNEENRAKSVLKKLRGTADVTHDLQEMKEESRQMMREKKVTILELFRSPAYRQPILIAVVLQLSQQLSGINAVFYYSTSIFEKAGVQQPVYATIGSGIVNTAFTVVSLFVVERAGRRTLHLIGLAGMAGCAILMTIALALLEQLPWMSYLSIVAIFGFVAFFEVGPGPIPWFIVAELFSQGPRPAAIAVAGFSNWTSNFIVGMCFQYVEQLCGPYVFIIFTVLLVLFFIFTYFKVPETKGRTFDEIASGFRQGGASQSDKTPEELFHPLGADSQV
row,Compound,inhibition
1,CC(C)N1CCN(C(CN2CCN(CCCOc3ccc(-c4ccccc4)cc3)CC2)c2ccc(F)cc2)CC1 (stereo not given),60.6%
2,Cc1ccc(S(=O)(=O)N(C)c2ccccc2C(=O)Nc2ccccc2Oc2ccccc2)cc1,-0.78%
3,c1cc(CNCCc2ccncc2)cc(-c2cccc(-c3nc4ccccc4[nH]3)c2)c1,13.1%
4,O=C(Nc1ccc(F)c(C(F)(F)F)c1)NC1CCN(CCCCCNC(=O)C2CC2c2ccc(Cl)c(Cl)c2)CC1 (stereo not given),4.2%
5,c1ccc(CNc2nc(NCCc3c[nH]cn3)nc(N3CCCC4CCCCC43)n2)cc1 (stereo not given),-1.84%
6,COc1cc(Cc2cnc(N)nc2N)cc(OC)c1OCCCCCN1C(=O)c2ccccc2C1=O,3.29%
7,COc1ccccc1-n1c(SCC(=O)c2ccc3c(c2)CC(=O)N3C)nnc1-c1cccs1,24%
8,Oc1ccc(CCNc2nc(N/N=C/c3ccc(Cl)cc3)nc(N3CCNCC3)n2)cc1,-0.62%
9,Nc1nc(N)c2c(Cl)c(N3CCOCC3)ccc2n1,36.1%
10,COc1ccc2ncn(-c3ccc(C(N)=O)c(OCc4ccccc4C(F)(F)F)c3)c2c1,-0.54%
11,CCCCNCC(O)COc1ccccc1-c1ccc(N/N=C/c2cccc3ccccc23)nn1 (stereo not given),3.78%
12,CCOc1cc(C(=O)NCc2cc(Cl)cc(Cl)c2)ccc1-c1nc2cc(Cl)ccc2[nH]1,1.6%
13,CCNc1cc(C(=O)N[C@@H](Cc2ccccc2)[C@H](O)CNC2(CCC(C)C)CC2)cc(N2CCCCS2(=O)=O)c1,-1.85%
14,Cc1cccc2nc(-c3ccc(-c4cccc(NC(=O)CN5CCN(C)CC5)c4)s3)[nH]c12,-0.82%
15,COc1ccc2nccc(N3CCC(CCNCc4cc5c(cn4)OCCO5)CC3)c2c1,7.15%
16,NC1=NC(c2ccccc2)N(OCc2ccccc2)C(N)=N1 (stereo not given),0.52%
17,O=C1Nc2ccccc2/C1=N/NC(=S)N1CCOCC1,-0.69%
18,Cc1cc(N[C@@H](Cc2ccccc2)C(=O)NCc2cccs2)nc(NCC2CCCCC2)n1,3.33%
19,COc1ccc(NC(=O)c2ccc(C=Cc3ccc(C(F)(F)F)cc3)cc2)cc1N1CCN(C)CC1,0.43%
20,CC(C)C(=O)NC(NC(=S)Nc1ccc(Br)cc1)C(Cl)(Cl)Cl (stereo not given),-2.18%

row,Compound,inhibition
1,O=C(CC1CCCCC1)NCC(NCCCNc1cc(=O)c2ccccc2[nH]1)c1cc(Br)cc(Br)c1 (stereo not given),3.89%
2,CCOC(=O)/C(=N\OC(C)(C)C(=O)NCc1ccc(O)c(O)c1)c1csc(NC(c2ccccc2)(c2ccccc2)c2ccccc2)n1,-2.31%
3,O=C(CNC(=O)c1ccc(O)cc1)Nc1cccc(-c2cccc(-c3nc4cc(C(F)(F)F)ccc4[nH]3)c2)c1,3.81%
4,Cc1cc(NCCCOc2ccc(Cl)cc2)nc(NCc2ccccc2)n1,18.8%
5,CC(C)(C)OC(=O)N(Cc1cc(-n2nnnc2C(F)(F)F)ccc1O)[C@H]1CCCN(C(=O)OC(C)(C)C)[C@H]1c1ccccc1,-0.38%
6,CCC(=O)c1ccc(-c2ccc(=O)n(CC(=O)N(CCN(CC)CC)Cc3ccc(-c4ccc(C(F)(F)F)cc4)cc3)n2)cc1,0.37%
7,CS(=O)(=O)c1ccc2c(c1)CCN(CCC1CCC(NC(=O)c3cc4cccc(Br)c4[nH]3)CC1)CC2 (stereo not given),2.5%
8,CC(C)COc1ccc(Cl)cc1Cc1nc(-c2nc3ccc(CN4CCCCC4)cc3[nH]2)co1,4.83%
9,O=C(NCCN1CCCC1)c1cccc(-c2ccc(-c3nc4ccccc4[nH]3)cc2)c1,3.79%
10,COc1ccccc1-c1[nH]c2ccccc2c1CN1CCC(c2c(C)cccc2C)CC1,16.3%
11,Cc1cc(=NN=Cc2cccc(Cl)c2)c2ccc(F)cc2[nH]1,0.61%
12,CC(C)(C)c1ccc(-c2ccccc2CNC(=O)c2cccc(O)c2)cc1,6.97%
13,Oc1ccccc1CN(CCCN(Cc1ccccn1)Cc1ccccc1O)Cc1ccccn1,4.2%
14,COc1ccc(C(=O)N2CCC3(CC2)C(=O)N(CC(=O)NCC2CCCCC2)CN3c2ccccc2)cc1,3.99%
15,CCc1cccc(-c2cc(N)n(C)c3nc(N)nc(=O)c2-3)c1,-0.01%
16,CCCc1cc(Cc2cnc(N)nc2N)cc(CC)c1O,1.7%
17,Cc1cc(NC(=O)c2coc3cc(F)c(N4CC(C)N(C)C(C)C4)cc23)cnc1-c1ccc(C#N)cc1 (stereo not given),0.22%
18,c1ccc2[nH]c(-c3ccc(-c4ccc(CN5CCC(N6CCCCC6)CC5)cc4)s3)nc2c1,0.72%
19,CCc1ccc(NC(=O)c2cccc(CN3CCCN(Cc4ccc(OC)cc4)CC3)c2)cc1,1.52%
20,Cc1ccc(C2CC(=O)CC(c3ccccn3)C2[N+](=O)[O-])cc1 (stereo not given),-0.44%

# Biological target: Hexose transporter 1 (Plasmodium falciparum) (UniProt O97467)
# Experiment: ST_JUDE_LEISH: Cytotoxicity at 2uM final concentration against transgenic Leishmania Mexicana promastigotes LmPfHT that are glucose transport deficient and complemented with the Plasmodium falciparum hexose transporter. Activity is measured by DNA content using SYBR green in vitro
# Format: functional
row,Compound,inhibition
1,CC(C)N1CCN(C(CN2CCN(CCCOc3ccc(-c4ccccc4)cc3)CC2)c2ccc(F)cc2)CC1 (stereo not given),32%
2,Cc1ccc(S(=O)(=O)N(C)c2ccccc2C(=O)Nc2ccccc2Oc2ccccc2)cc1,-0.51%
3,c1cc(CNCCc2ccncc2)cc(-c2cccc(-c3nc4ccccc4[nH]3)c2)c1,12.2%
4,O=C(Nc1ccc(F)c(C(F)(F)F)c1)NC1CCN(CCCCCNC(=O)C2CC2c2ccc(Cl)c(Cl)c2)CC1 (stereo not given),3.79%
5,c1ccc(CNc2nc(NCCc3c[nH]cn3)nc(N3CCCC4CCCCC43)n2)cc1 (stereo not given),-0.22%
6,COc1cc(Cc2cnc(N)nc2N)cc(OC)c1OCCCCCN1C(=O)c2ccccc2C1=O,-0.4%
7,COc1ccccc1-n1c(SCC(=O)c2ccc3c(c2)CC(=O)N3C)nnc1-c1cccs1,35.2%
8,Oc1ccc(CCNc2nc(N/N=C/c3ccc(Cl)cc3)nc(N3CCNCC3)n2)cc1,1.75%
9,Nc1nc(N)c2c(Cl)c(N3CCOCC3)ccc2n1,39.5%
10,COc1ccc2ncn(-c3ccc(C(N)=O)c(OCc4ccccc4C(F)(F)F)c3)c2c1,-1.32%
11,CCCCNCC(O)COc1ccccc1-c1ccc(N/N=C/c2cccc3ccccc23)nn1 (stereo not given),3.6%
12,CCOc1cc(C(=O)NCc2cc(Cl)cc(Cl)c2)ccc1-c1nc2cc(Cl)ccc2[nH]1,2.18%
13,CCNc1cc(C(=O)N[C@@H](Cc2ccccc2)[C@H](O)CNC2(CCC(C)C)CC2)cc(N2CCCCS2(=O)=O)c1,-0.04%
14,Cc1cccc2nc(-c3ccc(-c4cccc(NC(=O)CN5CCN(C)CC5)c4)s3)[nH]c12,-1.13%
15,COc1ccc2nccc(N3CCC(CCNCc4cc5c(cn4)OCCO5)CC3)c2c1,8%
16,NC1=NC(c2ccccc2)N(OCc2ccccc2)C(N)=N1 (stereo not given),0.08%
17,O=C1Nc2ccccc2/C1=N/NC(=S)N1CCOCC1,-0.87%
18,Cc1cc(N[C@@H](Cc2ccccc2)C(=O)NCc2cccs2)nc(NCC2CCCCC2)n1,2.71%
19,COc1ccc(NC(=O)c2ccc(C=Cc3ccc(C(F)(F)F)cc3)cc2)cc1N1CCN(C)CC1,0.25%
20,CC(C)C(=O)NC(NC(=S)Nc1ccc(Br)cc1)C(Cl)(Cl)Cl (stereo not given),2.18%

row,Compound,inhibition
1,O=C(CC1CCCCC1)NCC(NCCCNc1cc(=O)c2ccccc2[nH]1)c1cc(Br)cc(Br)c1 (stereo not given),-1.16%
2,CCOC(=O)/C(=N\OC(C)(C)C(=O)NCc1ccc(O)c(O)c1)c1csc(NC(c2ccccc2)(c2ccccc2)c2ccccc2)n1,-1.09%
3,O=C(CNC(=O)c1ccc(O)cc1)Nc1cccc(-c2cccc(-c3nc4cc(C(F)(F)F)ccc4[nH]3)c2)c1,4.39%
4,Cc1cc(NCCCOc2ccc(Cl)cc2)nc(NCc2ccccc2)n1,11.1%
5,CC(C)(C)OC(=O)N(Cc1cc(-n2nnnc2C(F)(F)F)ccc1O)[C@H]1CCCN(C(=O)OC(C)(C)C)[C@H]1c1ccccc1,-2.92%
6,CCC(=O)c1ccc(-c2ccc(=O)n(CC(=O)N(CCN(CC)CC)Cc3ccc(-c4ccc(C(F)(F)F)cc4)cc3)n2)cc1,1.05%
7,CS(=O)(=O)c1ccc2c(c1)CCN(CCC1CCC(NC(=O)c3cc4cccc(Br)c4[nH]3)CC1)CC2 (stereo not given),2.78%
8,CC(C)COc1ccc(Cl)cc1Cc1nc(-c2nc3ccc(CN4CCCCC4)cc3[nH]2)co1,3.69%
9,O=C(NCCN1CCCC1)c1cccc(-c2ccc(-c3nc4ccccc4[nH]3)cc2)c1,5.32%
10,COc1ccccc1-c1[nH]c2ccccc2c1CN1CCC(c2c(C)cccc2C)CC1,16.1%
11,Cc1cc(=NN=Cc2cccc(Cl)c2)c2ccc(F)cc2[nH]1,1.03%
12,CC(C)(C)c1ccc(-c2ccccc2CNC(=O)c2cccc(O)c2)cc1,6.5%
13,Oc1ccccc1CN(CCCN(Cc1ccccn1)Cc1ccccc1O)Cc1ccccn1,3.15%
14,COc1ccc(C(=O)N2CCC3(CC2)C(=O)N(CC(=O)NCC2CCCCC2)CN3c2ccccc2)cc1,4.58%
15,CCc1cccc(-c2cc(N)n(C)c3nc(N)nc(=O)c2-3)c1,0.41%
16,CCCc1cc(Cc2cnc(N)nc2N)cc(CC)c1O,0.94%
17,Cc1cc(NC(=O)c2coc3cc(F)c(N4CC(C)N(C)C(C)C4)cc23)cnc1-c1ccc(C#N)cc1 (stereo not given),-1%
18,c1ccc2[nH]c(-c3ccc(-c4ccc(CN5CCC(N6CCCCC6)CC5)cc4)s3)nc2c1,-0.81%
19,CCc1ccc(NC(=O)c2cccc(CN3CCCN(Cc4ccc(OC)cc4)CC3)c2)cc1,0.1%
20,Cc1ccc(C2CC(=O)CC(c3ccccn3)C2[N+](=O)[O-])cc1 (stereo not given),0.92%
